From PubChem BioAssay (NCI)
“And” between values parts separate entries of the source, which are not always exact repeats. Equal values may be shown once. About 83,000 compounds went through this panel and 20% of them were active in at least one assay; those are over-represented in the sample as a whole.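 Growth was measured after 48 h exposure to one concentration of compound in 96-well plates. Values under 10 count as active.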 The source made the active and inactive calls.

How the values were obtained:
Test in all cases: NCI-60 one-dose screen, 48 h (100 = growth as untreated, 0 = no growth, -100 = all killed)
Conditions in all cases: 10 µM unless noted
[1] = test system: SR leukemia
[2] = test system: RPMI-8226 leukemia
[3] = test system: OVCAR-8 ovarian
[4] = test system: OVCAR-5 ovarian
[5] = test system: OVCAR-4 ovarian
[6] = test system: SK-OV-3 ovarian
[7] = test system: IGROV1 ovarian
[8] = test system: OVCAR-3 ovarian
[9] = test system: HS 578T breast
[10] = test system: NCI/ADR-RES ovarian
[11] = test system: T-47D breast
[12] = test system: BT-549 breast
[13] = test system: MDA-MB-435 melanoma
[14] = test system: SW-620 colon
[15] = test system: MCF7 breast
[16] = test system: HCT-116 colon
[17] = test system: HCC-2998 colon
[18] = test system: KM12 colon
[19] = test system: MDA-MB-468 breast

Measured: growth

O=C(Nc1ccc(Br)cc1)Nc1ccc(-c2ccc3c(c2)NC(=O)/C3=C\c2ccc[nH]2)cc1
active: [15] 8.33% | [18] -22.6% | [19] -5%
inactive: [1] 18.4% | [2] 32.2% | [3] 35.4% | [4] 55.3% | [5] 33.9% | [6] 77.1% | [7] 46.9% | [8] 12.3% | [9] 56% | [10] 25.7% | [11] 12.1% | [12] 17.2% | [13] 39.7% | [14] 21% | [16] 35% | [17] 38.8%

O=C(N/N=C/c1c[nH]c2ccccc12)Nc1ccc(F)c(Cl)c1
inactive: [1] 19.3% | [2] 27.5% | [3] 50.2% | [4] 60.1% | [5] 52.8% | [6] 38.6% | [7] 42.7% | [8] 18.9% | [9] 58.8% | [11] 34% | [12] 18.5% | [14] 41.3% | [16] 25.5%
active: [10] 9.47% | [13] 0.865% | [15] 9.25% | [17] 3.69% | [18] -14.7% | [19] -1.93%

COC(=O)c1ccc(-c2c(-c3ccccc3)c(F)c3oc(C(=O)OC)c(N)c3c2-c2ccccc2)cc1
inactive: [1] 76.9% | [2] 101% | [3] 105% | [4] 96.6% | [5] 97.6% | [6] 98.7% | [7] 102% | [8] 103% | [9] 91.1% | [10] 94.3% | [11] 64.5% | [12] 95.7% | [13] 101% | [14] 87.1% | [15] 75.6% | [16] 84.3% | [17] 98.4% | [18] 95.6% | [19] 84%

O=C(Cn1c(-c2ccccc2)nc2ccccc21)N=Nc1c(O)[nH]c2ccc(Cl)cc12
active: [1] -14.7% | [3] -26.3% | [5] -44.4% | [6] -6.33% | [7] 9.94% | [8] 1.02% | [9] -16.2% | [10] -43.2% | [11] -29.8% | [12] -53% | [13] 2.53% | [15] 9.49% | [16] -23.7% | [19] -18.9%
inactive: [2] 20.4% | [4] 18.5% | [14] 23% | [17] 19.5% | [18] 32.2%

COc1cc(C2CC(c3cc(OC)c(OC)c(OC)c3)=Nc3c(N)nc(N)nc3N2)ccc1Oc1nc(Nc2ccc(F)cc2)nc(N(C)C)n1 (stereo not given)
active: [1] -7.88% | [19] -22.6%
inactive: [2] 33.9% | [3] 59% | [4] 105% | [5] 49.2% | [6] 107% | [7] 70.8% | [8] 74.2% | [9] 48.2% | [10] 66.4% | [11] 65.8% | [12] 74.7% | [13] 66.4% | [14] 50.7% | [15] 23.4% | [16] 22.9% | [17] 36.8% | [18] 42.9%

CSc1ccc(OCc2nc3ccccc3n2-c2cccc(NS(C)(=O)=O)c2)cc1
inactive: [1] 82.6% and 89.5% | [2] 93.7% and 91.1% | [3] 99.5% and 88.4% | [4] 130% and 117% | [5] 93.8% and 69.4% | [6] 110% and 83.5% | [7] 95.3% and 82.8% | [8] 118% | [9] 80.9% and 65% | [10] 96.5% and 79.7% | [11] 99.4% and 78.4% | [12] 131% and 105% | [13] 105% and 98.3% | [14] 102% and 94.4% | [15] 89.9% and 55.7% | [16] 101% and 70.6% | [17] 122% and 112% | [18] 103% and 78.8% | [19] 110% and 98.2%

CC(=O)Nc1ccc(S(=O)(=O)Nc2ccc(-c3ccc4c(c3)NC(=O)/C4=C\c3ccc[nH]3)cc2)cc1
inactive: [1] 34.7% | [2] 78.3% | [3] 98% | [4] 79.5% | [5] 67.8% | [6] 104% | [7] 81.2% | [8] 141% | [9] 98.6% | [10] 107% | [11] 20.7% | [12] 42.6% | [13] 99.7% | [14] 114% | [15] 14.4% | [16] 87.1% | [17] 96.9% | [18] 51.6%
active: [19] -7.1%

COc1ccc(-c2cc(C(=O)Oc3ccc(C=O)cc3OC)nn2-c2ccc(S(C)(=O)=O)cc2)cc1
inactive: [1] 84.9% | [2] 70.4% | [3] 103% | [4] 125% | [5] 89.7% | [6] 122% | [7] 112% | [8] 93.4% | [9] 112% | [10] 101% | [11] 92.2% | [12] 105% | [13] 98.3% | [14] 109% | [15] 84.5% | [16] 98.3% | [17] 116% | [18] 103% | [19] 107%

CCOc1ccccc1[C@H]1C(C(=O)c2ccc(Cl)cc2)C2(N[C@@H]1c1ccccc1)C(=O)Nc1ccc(Cl)cc12 (stereo not given in full)
inactive: [2] 21.1% | [3] 45% | [4] 46.2% | [5] 22.5% | [6] 42.8% | [7] 22.2% | [8] 27% | [9] 49% | [10] 12.6% | [11] 19.9% | [13] 24.1% | [14] 38.1% | [16] 11.1% | [17] 20.4% | [18] 24.2%
active: [1] -28.3% | [12] 9.4% | [15] 5.27% | [19] 4.39%

O=C(Nc1ccc(-c2ccc3c(c2)NC(=O)/C3=C\c2ccc[nH]2)cc1)Nc1cccc(Cl)c1
inactive: [2] 18.2% | [9] 21.9% | [13] 10.1% | [14] 13.9%
active: [1] 6.39% | [3] -34.5% | [4] -68.3% | [5] 6.87% | [6] 3.23% | [7] -62.2% | [8] 2.44% | [10] -37.9% | [11] -1.23% | [12] -1.48% | [15] -9.34% | [16] 2.08% | [17] -24.2% | [18] -22.3% | [19] -55.5%

c1n[nH]cc1-c1nc2ccc3[nH]ncc3c2c2c1CC1(CC2)COC1
active: [1] 5.21% | [9] 0.359% | [12] -7.9% | [14] 8.89% | [19] -24.5%
inactive: [2] 71.4% | [3] 52% | [4] 107% | [5] 89.7% | [6] 21.7% | [7] 55.4% | [8] 43.8% | [10] 108% | [11] 26.8% | [13] 30.7% | [15] 62.4% | [16] 15.4% | [17] 60.4% | [18] 56.7%

Cc1ccc(C(=O)Nc2cccc(C(=O)NC(=S)Nc3ccc(S(N)(=O)=O)cc3)c2)cc1
inactive: [1] 79.7% | [2] 82.2% | [3] 51.1% | [4] 91.5% | [5] 31.6% | [6] 77% | [7] 96.2% | [8] 78.8% | [9] 63.8% | [10] 84.8% | [11] 47.6% | [12] 51.4% | [13] 72.5% | [14] 116% | [15] 57.2% | [16] 71.6% | [17] 95.8% | [18] 76.9% | [19] 58.7%

COc1ccc(NC(=O)N/N=C/c2c[nH]c3ccccc23)cc1
inactive: [1] 23.4% | [2] 24.9% | [3] 20.5% | [4] 37.4% | [5] 69.9% | [6] 37.5% | [7] 40.8% | [9] 27.1% | [10] 15.3% | [11] 43.3% | [12] 19.1% | [14] 25% | [15] 16.8% | [16] 21.5% | [17] 44.3% | [18] 24.7% | [19] 16.4%
active: [8] -34.1% | [13] -26.1%

COc1ccc(C(=O)NNC(=O)CSc2nc3sc4c(c3c(=O)n2-c2ccc(Cl)cc2)CCCC4)cc1
inactive: [1] 48.2% | [2] 79% | [3] 24.3% | [4] 78.9% | [5] 78.6% | [6] 70.4% | [7] 89.2% | [8] 106% | [9] 60.4% | [10] 56.9% | [11] 72.5% | [12] 34.5% | [13] 93.4% | [14] 88% | [15] 63.5% | [16] 72.7% | [17] 111% | [18] 98% | [19] 88.3%

N#CC1=C(c2ccco2)Nc2c(c(-c3ccccc3)nn2-c2ccccc2)C12C(=O)Nc1ccc(Br)cc12 (stereo not given)
inactive: [1] 31.9% | [2] 47.8% | [3] 25% | [4] 74.9% | [5] 41.6% | [6] 80% | [7] 67% | [8] 42.5% | [10] 29.9% | [11] 48.5% | [12] 70.4% | [13] 59.8% | [14] 46.3% | [15] 39.8% | [17] 91.8% | [18] 66.4% | [19] 66.6%
active: [9] 6.01% | [16] 5.08%
